Measurements: PubChem BioAssay (NCI)
The panel holds about 83,000 compounds, 20% with a hit somewhere; the sample as a whole holds those more often.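 Single-concentration screen, 48 h exposure, 96-well plates. Endpoint: percent growth. Below 10 = active.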 Calls of active or inactive are those of the source.

Columns and labels:
Assay in all cases: NCI-60 one-dose screen, 48 h (100 = growth as untreated, 0 = no growth, -100 = all killed)
Conditions in all cases: 10 µM unless noted
[1] = tested on: DU-145 prostate
[2] = tested on: K-562 leukemia
[3] = tested on: MALME-3M melanoma
[4] = tested on: MDA-MB-231 breast
[5] = tested on: RXF 393 renal
[6] = tested on: SF-268 CNS
[7] = tested on: SF-539 CNS
[8] = tested on: UACC-257 melanoma
[9] = tested on: M14 melanoma
[10] = tested on: HCT-15 colon
[11] = tested on: HT29 colon
[12] = tested on: SNB-75 CNS
[13] = tested on: SNB-19 CNS
[14] = tested on: U251 CNS
[15] = tested on: PC-3 prostate
[16] = tested on: SK-MEL-5 melanoma
[17] = tested on: UACC-62 melanoma
[18] = tested on: LOX IMVI melanoma
[19] = tested on: SK-MEL-28 melanoma
[20] = tested on: SF-295 CNS

Measured: growth

O=C1c2ccccc2C(=Cc2ccccc2)c2ccccc21
inactive: [3] 41.6% | [6] 10.6% | [8] 15.7% | [13] 24.8% | [15] 31.8% | [16] 13.7% | [17] 23.9% | [19] 18.3%
active: [1] -21.3% | [2] 8.16% | [4] -20.7% | [5] -1.26% | [7] -26.2% | [9] -20.5% | [10] 7.88% | [11] 0.453% | [12] -40.9% | [14] 6.21% | [18] 4.62%

N#CCCCCCn1c2ccccc2c2c3c(c4c5ccccc5n(CCCCCC#N)c4c21)C(=O)N(O)C3=O
inactive: [1] 93.6% | [2] 79.7% | [3] 77.1% | [4] 32.3% | [5] 80.8% | [6] 70.3% | [20] 89.2% | [7] 71% | [9] 85.3% | [10] 97.3% | [11] 68% | [12] 100% | [13] 66.7% | [14] 83.8% | [15] 68.5% | [18] 24%

COc1ccc(/C=C/C(=O)NCCO)cc1
inactive: [1] 102% | [2] 95.7% | [3] 92.3% | [4] 105% | [5] 106% | [6] 94.3% | [20] 98.3% | [7] 94.9% | [9] 106% | [10] 98% | [11] 96.1% | [12] 80.7% | [13] 111% | [15] 91.8% | [16] 101% | [18] 95.9% | [19] 104%

O=C1C=C(C(O)c2ccc(O)cc2)C(=O)c2ccccc21 (centres undefined)
inactive: [1] 107% | [2] 97.2% | [3] 95.6% | [4] 83.5% | [5] 147% | [6] 108% | [7] 106% | [8] 107% | [9] 79.5% | [10] 94.9% | [11] 115% | [12] 102% | [13] 110% | [14] 95.1% | [15] 99.5% | [16] 96.5% | [17] 101% | [18] 83.7% | [19] 120%

COc1ccc(C(=O)c2cc(OC)c(OC)c(OC)c2)cc1/C=C/C(=O)c1cc(OC)c(OC)c(OC)c1
inactive: [1] 83.4% | [2] 99.8% | [3] 86.1% | [4] 62.8% | [5] 70% | [6] 88.7% | [7] 94% | [8] 81.6% | [9] 81.4% | [10] 64.7% | [11] 82.7% | [12] 65.4% | [13] 92.7% | [14] 86.4% | [15] 86.5% | [16] 86.6% | [17] 70.6% | [18] 79% | [19] 91.3%

COc1cccc(-c2nn(-c3ccccc3)cc2-c2ccnc(NCCNS(=O)(=O)c3ccc(C(F)(F)F)cc3)c2)c1
active: [2] 3.79% | [3] -17.9% | [4] 6.28% | [5] -22.2% | [20] 3.05% | [7] 2.91% | [11] -14.6% | [15] 5.74% | [16] -94.7% | [18] 4.44%
inactive: [1] 46.6% | [6] 36% | [9] 13.6% | [10] 11.9% | [12] 46.8% | [13] 21.8%

Nc1nc(N)c2nc3c(nc2n1)CCCCCCCCCC3
inactive: [1] 53.6% | [2] 29.1% | [3] 79.1% | [4] 84.9% | [5] 80% | [6] 42.1% | [7] 59.6% | [8] 55.5% | [9] 33.1% | [10] 33.6% | [11] 35.6% | [12] 79.2% | [13] 50.8% | [14] 34.9% | [15] 39.2% | [16] 35% | [17] 43.9% | [18] 30.8% | [19] 90.4%

OCCNc1nc(Nc2ccc(Cl)c(Cl)c2)nc2ccccc12
inactive: [1] 70.9% | [3] 31.1% | [5] 16.8% | [6] 48.6% | [7] 75.1% | [8] 57.9% | [9] 29.9% | [10] 26.2% | [12] 61.1% | [13] 55.5% | [14] 34.2% | [15] 18.8% | [16] 34% | [17] 57.1% | [18] 34.1% | [19] 73.6%
active: [2] 2.65% | [4] 5.57% | [11] 9.9%

COc1cc2[nH]c(C(=O)c3cc(OC)c(OC)c(OC)c3)c(N)c2cc1C#CCO
active: [2] 7.65% | [5] 1.88% | [7] -35% | [9] 7.42% | [11] 1.02% | [12] 8.88% | [16] -0.319%
inactive: [1] 12.2% | [3] 31.7% | [4] 39% | [6] 32.5% | [8] 71.2% | [10] 19.6% | [13] 26.3% | [14] 22.8% | [15] 10.6% | [17] 31.2% | [18] 39.4% | [19] 14.3%

c1ccc(C2Cc3ccccc3C2=NC2CCCCC2)cc1 (centres undefined)
inactive: [1] 115% | [2] 99.6% | [3] 116% | [4] 97.2% | [5] 110% | [6] 102% | [7] 89.3% | [8] 110% | [9] 91.7% | [10] 94.9% | [11] 106% | [12] 92.3% | [13] 104% | [14] 97.9% | [15] 84.4% | [16] 103% | [17] 99.6% | [18] 103% | [19] 114%

O=C(CI)Nc1ccc(O)c2ccccc12
active: [2] -16.2% | [3] -14% | [4] -11.8% | [5] -89.7% | [6] -0.419% | [7] -28.6% | [9] -58.9% | [10] -10.1% | [11] 0.99% | [14] -28.4% | [16] -47.7% | [17] -58.7% | [18] -60.6%
inactive: [1] 41.9% | [8] 10.7% | [12] 54.2% | [13] 46.1% | [15] 43.3% | [19] 41.5%

COc1ccc(C2NC(=O)Nc3ccccc32)c(OC)c1 (centres undefined)
inactive: [1] 112% | [2] 93.7% | [3] 85.6% | [4] 94.7% | [5] 110% | [6] 100% | [20] 94.2% | [7] 93.8% | [9] 95.6% | [10] 100% | [11] 108% | [12] 68.7% | [13] 99.1% | [14] 99.7% | [15] 82.2% | [18] 103%

COc1ccc(/C=C2\N=C(c3ccccc3)N(c3cc(OC)c(OC)cc3C(=O)N3N=C(C)CC3=O)C2=O)cc1
inactive: [1] 95.2% | [2] 81.5% | [3] 126% | [4] 87.4% | [5] 93.5% | [6] 91.4% | [7] 94.6% | [8] 128% | [9] 97.9% | [10] 90% | [11] 99.7% | [12] 87.6% | [13] 99.5% | [14] 102% | [15] 89.4% | [16] 77.3% | [17] 65.5% | [19] 95.2%

NC1(N)C=CC2=C(C=C1)C1(N)C3=C(C=CC(N)(N)C=C3)N2C2(N)C3=C(C=CC(N)(N)C=C3)N1C1=C2C=CC(N)(N)C=C1
inactive: [1] 97% | [2] 81.7% | [3] 103% | [4] 67.3% | [5] 104% | [6] 86.8% | [7] 73.4% | [8] 89.7% | [9] 94.5% | [10] 94.7% | [11] 94.4% | [12] 93.9% | [13] 101% | [14] 83.3% | [15] 72.2% | [16] 75% | [17] 81.5% | [19] 99.1%

COc1cc2[nH]c(C(=O)c3cc(OC)c(OC)c(OC)c3)c(N)c2cc1C#CC1CC1
active: [7] -38.7% | [11] 5.53% | [12] -4.88%
inactive: [1] 28.9% | [2] 30.2% | [3] 52.4% | [4] 58.4% | [5] 19.6% | [6] 40.7% | [8] 67.9% | [9] 22% | [10] 23.1% | [13] 45.1% | [14] 45% | [15] 16.7% | [16] 18.4% | [17] 34.4% | [18] 36.1% | [19] 35.2%

c1ccc2[nH]c(-c3cc(-c4ccc5c(c4)OCO5)n[nH]3)nc2c1
inactive: [1] 69.1% | [2] 36.3% | [3] 38.2% | [4] 65% | [5] 59.6% | [6] 70.5% | [7] 52.4% | [8] 66.4% | [9] 45.8% | [10] 56.7% | [11] 67.5% | [12] 33.8% | [13] 68.3% | [14] 36.6% | [15] 50.4% | [17] 49.7% | [19] 71.3%
